Hits are enriched below; roughly 4.1% of the tested compounds scored in any of these assays.
MazEF act = activators of E. coli MazEF toxin-antitoxin RNase; activation, % at 20 µM; 350,000 compounds, 0.32% hits; FAM/BHQ RNA-DNA oligo cleavage fluorescence, 5 h; P0AE70; in the data active = activation above about 50%
Target sequence (P0AE70 whole entry, looked up): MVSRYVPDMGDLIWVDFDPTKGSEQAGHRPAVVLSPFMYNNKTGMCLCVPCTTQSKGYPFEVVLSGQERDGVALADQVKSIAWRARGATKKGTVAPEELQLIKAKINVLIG
BoNT A protease = blocks Botulinum neurotoxin A light chain protease; 360,000 compounds, 0.17% hits; multiplex microsphere protease substrate cleavage, flow cytometry; AID 588499; inhibition, % at 10 µM
Bead autofluor = compound fluorescence in toxin protease inhibitor counterscreen; compound autofluorescence counterscreen, microsphere flow cytometry; active compounds read high; fluorescence intensity (no concentration beside the values); 360,000 compounds, 3.1% hits; AID 624483; in the data active = fluorescence intensity above about 16000; inconclusive = no clear call, values can overlap the other calls
DUSP3 inh = blocks human VHR1 dual specificity phosphatase | P51452 | recombinant VHR phosphatase, pNPP absorbance | inhibition, % at 13.3 µM | 290,000 compounds, 0.52% hits | AID 1654; in the data active = inhibition above about 50%
Target sequence (P51452 whole entry, looked up): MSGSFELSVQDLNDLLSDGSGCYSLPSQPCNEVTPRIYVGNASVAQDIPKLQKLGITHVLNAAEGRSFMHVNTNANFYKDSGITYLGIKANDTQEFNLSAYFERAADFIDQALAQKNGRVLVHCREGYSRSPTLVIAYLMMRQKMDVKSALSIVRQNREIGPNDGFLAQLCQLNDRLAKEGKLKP
Anthrax LF prot = blocks Bacillus anthracis lethal factor protease | P15917 | multiplex microsphere protease cleavage assay, LF | inhibition, % at 10 µM | 360,000 compounds, 0.12% hits | AID 588501
BoNT F protease = BoNT F light chain protease inhibition. 360,000 compounds, 0.22% hits. Multiplex microsphere protease cleavage assay, flow cytometry. inhibition, % at 10 µM. AID 588497; in the data active = inhibition above about 35%, passing the limit was not always enough; inconclusive = no clear call, values can overlap the other calls
Hits are given with their value. Cut-off read from the data, not from the text of the source, unless noted: active = inhibition above about 30%; inconclusive = no clear call, values can overlap the other calls; inactive = below that.

For C/C(CC(=O)Nc1cc(C)ccn1)=N\NC(=O)c1ccc(C)cc1 the results were MazEF act inactive, BoNT A protease inactive, Bead autofluor inactive, DUSP3 inh inactive, Anthrax LF prot inactive and BoNT F protease inactive.
`CC(C)(C)C1CCc2onc(C(=O)NCc3ccc(F)cc3)c2C1` (configuration not stated) gave MazEF act inactive, BoNT A protease inactive, Bead autofluor 22455, DUSP3 inh inactive, Anthrax LF prot inactive and BoNT F protease inactive.
`COc1ccc(S(=O)(=O)NCCOc2ccccc2)cc1-n1cnnn1` gave MazEF act inactive, BoNT A protease inactive, Bead autofluor inactive, DUSP3 inh inactive, Anthrax LF prot inactive and BoNT F protease inactive.
Screening C=CC(=O)N1c2ccccc2Sc2ccc(NC(=O)OCC)cc21 returned MazEF act inactive, BoNT A protease inactive, Bead autofluor inactive, Anthrax LF prot inactive and BoNT F protease inactive.
`COc1cccc(CC(C(=O)Nc2cc(C)ccc2C)c2nn[nH]n2)c1OC` (configuration not stated) gave MazEF act inactive, BoNT A protease inactive, Bead autofluor 22565, DUSP3 inh inactive, Anthrax LF prot inactive and BoNT F protease inactive.
`O=Cc1ccc([B-](F)(F)F)s1` gave MazEF act inactive, BoNT A protease inactive, Bead autofluor inactive, Anthrax LF prot inactive and BoNT F protease inactive.
Screening CCOC(=O)C(C)N1c2cccc3cccc(c23)S1(=O)=O (configuration not stated) returned MazEF act inactive, BoNT A protease inactive, Bead autofluor inactive, Anthrax LF prot inactive and BoNT F protease inactive.
`O=C(Nc1c2c(nn1-c1cccc(Cl)c1)CS(=O)(=O)C2)c1ccc2c(c1)OCO2` gave MazEF act inactive, BoNT A protease inactive, Bead autofluor inactive, DUSP3 inh inactive, Anthrax LF prot inactive and BoNT F protease inactive.
For Cc1cccc(NC(=O)c2ccc(N3CCCCC3)c([N+](=O)[O-])c2)n1 the results were MazEF act inactive, BoNT A protease inconclusive, Bead autofluor 24725, DUSP3 inh inactive, Anthrax LF prot inactive and BoNT F protease inactive.
For COCCCNC(=O)Cn1nc(-c2ccccc2OC)ccc1=O the results were MazEF act inactive, BoNT A protease inactive, Bead autofluor inactive, DUSP3 inh inactive, Anthrax LF prot inactive and BoNT F protease inactive.
For CC(C)[C@H](N)c1nnc(SCC(=O)c2ccc(Cl)cc2)o1 the results were MazEF act inactive, BoNT A protease inactive, Bead autofluor inactive, DUSP3 inh inactive, Anthrax LF prot inactive and BoNT F protease inactive.
`CN(C)C(=O)N1CCN(c2nc(-c3ccccc3)cs2)CC1` gave MazEF act inactive, BoNT A protease inactive, Bead autofluor inactive, DUSP3 inh 52.8, Anthrax LF prot inactive and BoNT F protease inactive.
For O=C(CN1CCN(c2ccccn2)CC1)Nc1ccc(Cl)c(C(F)(F)F)c1 the results were MazEF act inactive, BoNT A protease inactive, Bead autofluor inactive, DUSP3 inh inactive, Anthrax LF prot inactive and BoNT F protease inactive.
For Cn1cccc1/C=C1\SC(=Nc2ccccc2)NC1=O the results were MazEF act inactive, BoNT A protease inactive, Bead autofluor inactive, DUSP3 inh inactive, Anthrax LF prot inactive and BoNT F protease 36.
For O=S(=O)(Cc1ccc(Cl)cc1)N1CCN(Cc2ccccc2)CC1 the results were MazEF act inactive, BoNT A protease inactive, Bead autofluor inactive, DUSP3 inh inactive, Anthrax LF prot inactive and BoNT F protease inactive.
CCC(C)NC(=O)[C@@H]1CSC2c3ccccc3C(=O)N21 (some centres not stated) was read as MazEF act inactive, BoNT A protease inactive, Bead autofluor inactive, DUSP3 inh inactive, Anthrax LF prot inactive and BoNT F protease inactive.
`COc1cc(NC(=O)C2CCCCC2)c(OC)cc1NC(=O)CCC(=O)NCc1ccco1` gave MazEF act inactive, BoNT A protease inactive, Bead autofluor 22591, DUSP3 inh inactive, Anthrax LF prot inactive and BoNT F protease inactive.
Screening COc1ccc2oc(C(=O)OCC(=O)NC3CCCCC3)c(C)c2c1 returned MazEF act inactive.
COc1ccc2c(c1)SCC(=O)N2C was read as MazEF act inactive, BoNT A protease inactive, Bead autofluor 21232, DUSP3 inh inactive, Anthrax LF prot inactive and BoNT F protease inactive.
For Cc1oc2c(C)c(O)ccc2c(=O)c1-c1ccc2ccccc2n1 the results were MazEF act inactive, BoNT A protease inactive, Bead autofluor 19935, DUSP3 inh inactive, Anthrax LF prot inactive and BoNT F protease inactive.
Screening CCN(Cc1ccccc1)S(=O)(=O)c1csc(C(N)=O)c1 returned MazEF act inactive, BoNT A protease inactive, Bead autofluor inactive, DUSP3 inh inactive, Anthrax LF prot inactive and BoNT F protease inactive.
`CNc1c([N+](=O)[O-])cnn1-c1ccccc1Cl` gave MazEF act inactive, BoNT A protease inactive, Bead autofluor 23635, DUSP3 inh inactive, Anthrax LF prot inactive and BoNT F protease inactive.
`CCCCNC(=O)c1ccc(CS(=O)(=O)c2ccc(OC)cc2)o1` gave MazEF act inactive, BoNT A protease inactive, Bead autofluor inactive, DUSP3 inh inactive, Anthrax LF prot inactive and BoNT F protease inactive.
Screening Fc1ccc(NC(=S)SCc2ccc3c(c2)OCO3)cc1F returned MazEF act inactive, BoNT A protease inactive, Bead autofluor inactive, Anthrax LF prot inactive and BoNT F protease inactive.
Cc1cccc(C(=O)N/N=C/c2ccncc2)c1 was read as MazEF act inactive, BoNT A protease inactive, Bead autofluor 16845, DUSP3 inh inactive, Anthrax LF prot inactive and BoNT F protease inactive.
Screening CCCN1CCN(CCCNC(=O)c2cc3c(=O)oc4ccc(C)cc4c3s2)CC1 returned MazEF act inactive, BoNT A protease inactive, Bead autofluor inactive, DUSP3 inh 50, Anthrax LF prot inactive and BoNT F protease inactive.
For COc1ccccc1/C=C/C(=O)c1ccc(Cl)cc1 the results were MazEF act inactive, BoNT A protease inactive, Bead autofluor 24068, DUSP3 inh inactive, Anthrax LF prot inactive and BoNT F protease inactive.
Screening COc1ccc(S(=O)(=O)NN=C2CCCC2)cc1 returned MazEF act inactive, BoNT A protease inactive, Bead autofluor 20396, DUSP3 inh inactive, Anthrax LF prot inactive and BoNT F protease inactive.
Screening CCCCC(=O)N(C)c1c(C)nc2ccc(C(=O)N3CCN(S(=O)(=O)CC)CC3)cn12 returned BoNT A protease inactive, Bead autofluor inactive, Anthrax LF prot inactive and BoNT F protease inactive.
`CC1(C)Cc2c(C#N)c(NCCN3CCOCC3)nc(-c3ccco3)c2CO1` gave MazEF act inactive, BoNT A protease inactive, Bead autofluor 21315, DUSP3 inh inactive, Anthrax LF prot inactive and BoNT F protease inactive.

Assay outcomes deposited in PubChem BioAssay by several laboratories.
